In PubChem BioAssay (NCATS):
Results filed as inconclusive are left out. The source made the active and inactive calls. Calls come from the whole dose curve; as a rule, active = well fitted activation curve with a large enough effect; inconclusive = small, poorly fitted or top-dose-only effect; inactive = no such curve, though single readings can be large or run the other way.

Molecular target: Rap guanine nucleotide exchange factor 4 (Homo sapiens) (UniProt Q8WZA2)
Test: Confirmatory qHTS for agonist of cAMP-regulated guanine nucleotide exchange factor 4 (EPAC2) (AID 1645884);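 note: nucleotide exchange releases bodipy-GDP from Rap1 and this lowers its fluorescence; nearly all actives have a fitted effect of over 65% in size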
Conditions: EPAC2 GEF activity, Rap1B-BODIPY-GDP fluorescence; series mostly up to 154 µM
% is set by controls: 0 for no effect and ±100 for the full control effect.

Rap guanine nucleotide exchange factor 4 (Homo sapiens), sequence (Q8WZA2 whole entry, looked up): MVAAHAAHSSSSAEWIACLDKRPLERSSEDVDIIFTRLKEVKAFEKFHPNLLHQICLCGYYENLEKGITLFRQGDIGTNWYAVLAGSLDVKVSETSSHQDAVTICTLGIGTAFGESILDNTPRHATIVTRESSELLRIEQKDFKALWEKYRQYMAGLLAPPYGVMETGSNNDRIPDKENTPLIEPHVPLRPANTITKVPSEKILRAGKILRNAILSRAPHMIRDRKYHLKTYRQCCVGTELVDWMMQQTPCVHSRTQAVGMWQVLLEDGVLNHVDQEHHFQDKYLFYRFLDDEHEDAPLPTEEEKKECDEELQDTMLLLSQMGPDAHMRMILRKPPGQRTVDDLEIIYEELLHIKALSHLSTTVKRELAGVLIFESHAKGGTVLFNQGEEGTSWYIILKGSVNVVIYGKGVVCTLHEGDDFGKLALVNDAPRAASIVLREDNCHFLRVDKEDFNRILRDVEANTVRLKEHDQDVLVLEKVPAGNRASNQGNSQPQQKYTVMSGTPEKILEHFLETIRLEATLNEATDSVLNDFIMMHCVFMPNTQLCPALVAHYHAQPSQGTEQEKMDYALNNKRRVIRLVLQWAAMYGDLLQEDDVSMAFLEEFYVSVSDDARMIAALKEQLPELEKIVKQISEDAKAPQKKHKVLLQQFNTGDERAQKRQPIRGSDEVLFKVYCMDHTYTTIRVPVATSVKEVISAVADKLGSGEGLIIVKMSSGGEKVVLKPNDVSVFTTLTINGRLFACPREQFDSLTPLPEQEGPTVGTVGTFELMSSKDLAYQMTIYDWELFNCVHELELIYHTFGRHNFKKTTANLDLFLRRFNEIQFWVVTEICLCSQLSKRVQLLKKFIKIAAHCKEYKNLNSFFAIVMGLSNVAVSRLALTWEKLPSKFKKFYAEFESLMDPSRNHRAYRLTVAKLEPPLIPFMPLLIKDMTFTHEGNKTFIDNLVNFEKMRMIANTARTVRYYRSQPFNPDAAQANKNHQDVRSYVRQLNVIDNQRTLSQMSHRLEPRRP

Potency, inactive:
Cn1c(SCC(=O)Nc2cccc(C(=O)O)c2)nnc1-c1cc2cc(Br)ccc2o1
O=C(/C=C/c1ccc(N2CCOCC2)cc1)c1ccccc1
COc1ccc(C(=O)c2ccc(Br)cc2)c(OC)c1OC
CCOc1cc(/C=C2\SC(=Nc3ccc(CC)cc3)NC2=O)ccc1OCC(=O)O
COc1cc(/C=C2\CCn3c2nc2cc(C(=O)O)ccc2c3=O)ccc1OC(F)F
O=C(O)CC/C(=C\c1ccc(N2CCCC2)c([N+](=O)[O-])c1)c1nc2ccccc2s1
O=C(O)CCN1C(=O)/C(=C\c2cccc(OCC(=O)Nc3ccc(Cl)cc3)c2)SC1=S
Cc1c(CCC(=O)O)c(=O)oc2cc(OCc3ccccc3Br)ccc12

activation, inactive:
O=C(OCCN1C(=O)c2cccc3c(N4CCOCC4)ccc(c23)C1=O)c1ccccc1Cl 17.6% [at 17.1 µM, percent relative to cAMP agonist control]
COc1ccc(OC)c(C2=CC(=O)C[C@H](c3ccc4c(c3)OCO4)C2)c1 11.2% [at 17.1 µM, percent relative to cAMP agonist control]
O=C(O)COc1ccccc1/C=N/Nc1ccc(S(=O)(=O)Nc2ccc(Cl)cc2)cc1[N+](=O)[O-] 1.99% [at 17.1 µM, percent relative to cAMP agonist control]
Oc1ccccc1N=Cc1c(O)ccc2ccccc12 0% [at 17.1 µM, percent relative to cAMP agonist control]
